This is a sample that favours compounds with a hit; in the whole collection about 8.2% have one here.
MCF10A rerep: induces DNA re-replication in MCF 10a normal breast cells | MCF 10A DNA re-replication, Hoechst nuclear intensity, 48 h | Potency, µM (series often up to 46.1 µM), for the others: at the highest dose activity, positive = re-replication, hits mostly activators | hit rate 2.9% among 350,000 | AID 624296; further: % of control where 0% means no effect; nearly all actives have a fitted effect of over 50% in size
SW480 rereplic: inducers of DNA re-replication in SW480 colon cancer cells; SW480 DNA re-replication, Hoechst DNA content imaging, 48 h; Potency, µM (top dose mostly 46.1 µM), inactives show at the highest dose re-replication activation, usual class: activators; hit rate 1.8% among 340,000; further: % of control where 0% means no effect; nearly all actives have a fitted effect of over 55% in size
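Per well, 250 cells were exposed to pinned compound for 48 hr. Nuclear DNA was visualised with Hoechst (40 min, 37 C) and total object intensity recorded by fluorescence scanning.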
ELG1 DNA repair: inhibitors of ELG1-dependent DNA repair in HEK293T cells; hit rate 2.3% among 330,000; HEK293T ELG1-luciferase reporter, luminescence, 16 h; DNA damage induced by 5-fluorouridine; Potency, µM (highest dose often 46.1 µM), for inactives: at the highest dose activity change, negative = inhibition, hits mostly inhibitors; further: on the % scale 0 is the no-effect control and ±100 the full control effect; nearly all actives have a fitted effect of over 55% in size
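Cells (2,000 per well) received 5-fluorouridine plus test compound or DMSO and were incubated 16 hr at 37 °C, 5% CO2. Luciferase activity was read by luminescence 30 min after ONE-Glo addition; signal suppression marked inhibition of damage-induced ELG1 function.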
KB-V1 MDR tox: KB-V1 MDR subline cytotoxicity. Potency, µM (top dose mostly 46.1 µM), usual class: cytotoxic. KB-V1 MDR cells viability, CellTiter-Glo, 72 h. AID 1347076. hit rate 3.4% among 400,000; further: on the % scale 0 is the no-effect control and ±100 the full control effect; nearly all actives have a fitted effect of over 60% in size
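Following 72 h at 37 degrees C with compound, KB-V1 cell viability was read by CellTiter-Glo luminescence, medium being phenol-red-free DMEM plus 10% FBS; concentration-response parameters came from normalized, curve-fitted qHTS data.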
KB-3-1 cytotox: KB-3-1 parental cell cytotoxicity | KB-3-1 viability, CellTiter-Glo ATP luminescence, 72 h | Potency, µM (doses to about 46.1 µM), usual class: cytotoxic | hit rate 1.4% among 400,000; further: on the % scale 0 is the no-effect control and ±100 the full control effect; nearly all actives have a fitted effect of over 60% in size
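KB-3-1 parental drug-naive adenocarcinoma cells in DMEM/10% FBS, incubated 72 h at 37 C with pin-transferred compounds across a concentration series. Viability by CellTiter-Glo luminescence; concentration-response curves fitted after normalization.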
* marks the source's active call; other numbers are inactive results; i = inactive; ? = inconclusive; nt = no result shown; ! = not confirmed by another sample; [ ] = remark or other dose. The call rests on the fitted dose curve; in most records, active means well fitted curve in the direction sought with a large enough effect; inconclusive means small, poorly fitted or top-dose-only effect, or another doubt; inactive means no such curve, though single readings can be large; an effect the other way counts as inactive or inconclusive. Potency means the concentration at half of the fitted maximal effect.

SMILES | MCF10A rerep | SW480 rereplic | ELG1 DNA repair | KB-V1 MDR tox | KB-3-1 cytotox
CCC(C)NC(=O)Cn1cnc2sc(C)c(S(=O)(=O)N3CCCCC3)c2c1=O (stereo unspecified) | -1% | -7% | -3% | i | i
Cc1occc1C(=O)NC(C)CCc1ccccc1 (stereo unspecified) | 21µM* | 1% | -5% | i | i
COC(=O)c1c(NC(=O)c2ccccc2)sc(Cc2ccccc2)c1C | ? | 10% | ? | 13µM* | i
OCCNc1nc2nonc2nc1NCCO | -1% | -4% | 1% | i | i
Cc1ccc(C(=O)N/C(=C/c2ccc(-c3cccc([N+](=O)[O-])c3)o2)C(=O)NC(C)C)cc1 | 20% | 0% | ? | 3.7µM* | i
Cc1ccccc1NC(=O)c1cc2c(-c3ccccc3)nn(-c3ccccc3)c2s1 | nt | nt | nt | i | i
Cc1cccc(OCCNC(=O)c2cccc(Oc3ccc(C(F)(F)F)cc3[N+](=O)[O-])c2)c1 | -2% | 3% | ? | 9.2µM* | 18µM*
CCn1nnc(NC(=O)c2ccc([N+](=O)[O-])o2)n1 | 15µM* | ? | ? | i | ?
COc1ccccc1N1CCN(CC(O)COc2ccc(S(=O)(=O)N3CCOCC3)cc2)CC1 (stereo unspecified) | 18% | 1% | 10µM* | ? | i
Cc1ccc(Nc2c(-c3ccc(C)s3)nc3ncccn23)cc1 | nt | nt | nt | i | i
CCN(CC)c1cc(C)c2cc(NC(=O)/C=C/c3ccccc3Cl)ccc2n1 | nt | nt | nt | i | 13µM*
Fc1ccc(-c2nc(-c3c[nH]c4ccccc34)cs2)cc1 | nt | nt | nt | i | ?
CCCC(=O)Nc1nc2ccc(NC(=O)c3ccccc3F)cc2s1 | 6.5µM* | 8.2µM* | -4% | 1.8µM* | 2.1µM*
COc1ccc(C(=O)C[n+]2cc(Br)cc(Br)c2)cc1 | nt | nt | nt | i | i
CCCCNC(=O)C(Sc1ccccc1)c1ccccc1 (stereo unspecified) | 9% | -58% | 15% | 15µM* | i
O=C(Nc1c2c(nn1-c1ccccc1)CS(=O)C2)c1ccc2c(c1)OCO2 (stereo unspecified) | 0% | 2% | 17% | i | i
COCCNC(=O)c1ccc(N2CC3CC(C2)c2cccc(=O)n2C3)c(NC(=O)c2ccccc2Br)c1 (stereo unspecified) | nt | nt | nt | ? | i
Cc1ccc(/C(N)=N/OC(=O)C23CC4CC(CC(C4)C2)C3)cc1 | 18µM* | 1% | ? | ? | ?
CCN(CC(=O)Nc1ccc2c(c1)OCCO2)Cc1cc(=O)oc2c(C)c(C)ccc12 | -1% | 6% | ? | 4.1µM* | i
CN1c2ccccc2C(C)(C)C12CC(c1ccc(S(=O)(=O)N3CCCCC3)cc1)=NO2 (stereo unspecified) | -6% | 2% | 5% | ? | i
CC(=O)Nc1cc(C(=O)OCC(=O)c2ccc(Cl)cc2Cl)ccc1C | 8% | -5% | 6% | ? | i
Fc1ccc(-c2noc3ncnc(NCc4cccc(Cl)c4)c23)cc1 | nt | nt | nt | i | i
COc1ccc(OC)c(CC(NC(C)=O)C(=O)NC2CCN(c3c(Cc4ccccc4)c(C)nc4ncnn34)CC2)c1 (stereo unspecified) | 7% | 8% | 23µM* | i | i
CCOC(=O)CSc1nc(-c2ccc(Cl)cc2)cc(C(F)(F)F)c1C#N | nt | nt | nt | ? | i
CN(C)CCNC(=O)c1ccc2c(c1)N(Cc1c(F)cccc1Cl)C(=O)c1ccccc1S2 | nt | nt | nt | ? | i
SMILES | MCF10A rerep | SW480 rereplic | ELG1 DNA repair | KB-V1 MDR tox | KB-3-1 cytotox
Cc1ccc(CN2CC(C(=O)Nc3cc(C)ccn3)CC2=O)cc1 (stereo unspecified) | 16% | 29µM* | ? | ? | i
CCOC(=O)N1CCN(C(=O)CCCn2c(=S)[nH]c3ccccc3c2=O)CC1 | -8% | -6% | nt | i | i
O=C(Cc1cn(Cc2cccc(Cl)c2)c2ccccc12)N1CCCCCC1 | ? | -65% | 16% | 4.6µM* | ?
O=C(Nc1ccc(Br)cc1)c1cc(-c2ccncc2)nc2ccccc12 | ? | 16µM* | ? | i | ?
COc1ccc(OC)c(NC(=O)CC2C(=O)NCCN2C(=O)C(F)(F)F)c1 (stereo unspecified) | nt | nt | nt | i | i
Cc1cc2oc(=O)cc(CN3CCN(c4ccccc4)CC3)c2cc1Cl | nt | nt | nt | i | i
O=C(NC(=O)N1CCN(c2ccc([N+](=O)[O-])cn2)CC1)c1c(Cl)cccc1Cl | -18% | -3% | 24% | i | i
COc1ccc2[nH]c(C(=O)N3CCC(CO)(Cc4cccc(C(F)(F)F)c4)CC3)c(C)c2c1 | 17% | 2% | -15% | i | i
O=C(N/N=C/c1ccc2c(c1)OCO2)c1cc(-c2ccncc2)nc2ccccc12 | 5.8µM* | 16µM* | -24% | i | 5.8µM*
C/C(=N\NC(=O)c1ccco1)c1ccc(NC(=O)C(F)(F)F)cc1 | -2% | -14% | ? | i | i
CCCCCCCCCCOC(=O)Cn1c(COc2ccccc2OC)[n+](C)c2ccccc21 | 5.8µM* | ? | ? | i | ?
COC(=O)c1sc2nc(N3CCCCC3)c3c(c2c1N)CCCC3 | 7.1µM* | 1%[9.22 µM] | 11% | i | i
Cc1c(C)c2c(OCC(=O)Nc3cccnc3)cc3c(c2oc1=O)CCC(C)(C)O3 | -5% | 6% | 0% | i | i
CCC(C(=O)N1CCN(c2ccccc2OC)CC1)c1ccccc1 (stereo unspecified) | ? | -703% | ? | 21µM* | ?
CCOc1ccc(Cl)cc1-c1cc(C(=O)NC2CCCCC2)[nH]n1 | nt | nt | nt | i | i
Cc1ccc([N+](=O)[O-])cc1NC(=O)CNC1CCCCC1 | -12% | -7% | 1% | i | i
COc1ccccc1NC(=O)c1sc2nc(C)c(C(=O)Nc3ccc(C)cc3C)c(-c3ccc(Br)cc3)c2c1N | nt | nt | nt | i | i
CCN(CC)S(=O)(=O)c1ccc(OC)c(NC(=O)CSCc2c(C)noc2C)c1 | -19% | 3% | -24% | i | i
CC[C@H](C)[C@@H]1NC(=O)[C@@H](CC(C)C)NC(=O)[C@H](C(C)C)NC(=O)[C@H]2CSSC[C@H](NC1=O)C(=O)N2 | nt | nt | nt | i | 1.2µM*
CC1(Cn2ccnn2)[C@H](C(=O)O)N2C(=O)C[C@H]2S1(=O)=O (stereo partly specified) | 5% | -5% | nt | nt | nt
O=C(O)c1ccccc1C(=O)NNc1ccc(Cl)cc1 | 4.6µM* | 14% | 0% | i | i
Cc1ccc(NC2=CC(=O)C(=O)c3ccccc32)c(C)c1 | -5% | 9% | 21µM* | ? | ?
COc1ccc2[nH]cc(CCNC(=O)c3cnn(-c4ccccc4Cl)c3C3CCN(C(=O)OC(C)(C)C)CC3)c2c1 | nt | nt | nt | ? | i
COc1cc(C#Cc2ccc3cc(CCO)oc(=O)c3c2)cc(OC)c1 | 126% | 0% | ? | i | i
O=C1NCCN(CC2CCN(CCc3ccc(Cl)c(Cl)c3)CC2)C1=O | ? | -3% | nt | i | i
Cc1nn(CC(O)COc2ccc3c(c2)CCC3)c(C)c1Br (stereo unspecified) | 10% | -1% | 13% | ? | i

Assay outcomes (PubChem BioAssay)
